# According to the antibiotic and cytotoxicity screens of Wong et al. (2023):
# The campaign covered roughly 39,000 compounds. About 3,300 (8.5%) were called active. The full list was thinned out, with actives kept by preference.
# Tested on: HepG2
# Assay: cytotoxicity call (relative viability < 0.9)
# Settings: 10 µM
row,SMILES,cytotoxicity call
1,CN(C)C1C(O)=C(C(N)=O)C(=O)C2(O)C(O)=C3C(=O)c4c(O)cccc4C(C)(O)C3C(O)C12.Cl (stereo unspecified),inactive
2,COCC(=O)N(C)C[C@H]1Oc2cc(C#CCC3CCCC3)ccc2S(=O)(=O)N([C@@H](C)CO)C[C@H]1C,inactive
3,C[C@@H]1CN([C@H](C)CO)C(=O)c2cc(NC(=O)Nc3cccc4ccccc34)ccc2O[C@@H](C)CCCCO[C@H]1CN(C)Cc1ccc(C(F)(F)F)cc1,inactive
4,CC(C)NCC(O)COc1ccc(COCCOC(C)C)cc1.O=C(O)C=CC(=O)O (stereo unspecified),inactive
5,O=C(C[C@@H]1C[C@@H]2c3cc(NC(=O)NC4CCCC4)ccc3O[C@@H]2[C@H](CO)O1)NCc1ccc(Oc2ccccc2)cc1,inactive
6,O=C(O)CCCN1C(=O)CSC1=S,inactive
7,NNC(=O)c1cccc([N+](=O)[O-])c1,inactive
8,CCOC(=O)[C@@H]1C(Cc2ccccc2)=CN(CCc2ccc(OC)c(OC)c2)C(=O)N1c1ccc(OC)cc1,inactive
9,C[C@@H]1CCCCO[C@H](CN(C)Cc2ccccc2)[C@H](C)CN([C@H](C)CO)C(=O)c2cc(NS(=O)(=O)c3ccc(F)cc3)ccc2O1,inactive
10,C[C@@H]1CCCCO[C@H](CN(C)Cc2ccc(Cl)c(Cl)c2)[C@H](C)CN([C@@H](C)CO)C(=O)c2cc(NC(=O)CCC(F)(F)F)ccc2O1,active
11,C[C@H]1CN([C@@H](C)CO)C(=O)c2cccc(NC(=O)c3ccc(-c4nccs4)cc3)c2O[C@@H]1CN(C)Cc1ccc(Cl)c(Cl)c1,inactive
12,COc1cc2c(c3ccccc13)OC(C)(C)C=C2,inactive
13,COc1cccc(S(=O)(=O)N2C[C@@H](O)COC[C@@H]3O[C@H](CC(=O)N4CCN(C)CC4)CC[C@H]32)c1,inactive
14,C[C@H]1CN([C@@H](C)CO)C(=O)Cc2cc(NC(=O)Cc3cn(C)c4ccccc34)ccc2O[C@H]1CN(C)Cc1ccc(C(F)(F)F)cc1,active
15,COc1ccc(NC(=O)N(C)C[C@H]2Oc3ccc(NC(=O)Nc4ccc(C(F)(F)F)cc4)cc3CC(=O)N([C@@H](C)CO)C[C@H]2C)cc1,active
16,C[C@H](CO)N1C[C@H](C)[C@H](CN(C)Cc2ccccc2)Oc2ccc(NC(=O)Cn3cnnn3)cc2CC1=O,inactive
17,C[C@@H]1CN([C@@H](C)CO)C(=O)Cc2cc(NC(=O)Nc3ccc(F)cc3)ccc2O[C@@H]1CN(C)CC1CCCCC1,active
18,C[C@@H]1CN([C@@H](C)CO)C(=O)c2cc(NC(=O)C3CCCCC3)ccc2O[C@@H](C)CCCCO[C@H]1CN(C)Cc1ccc(Cl)c(Cl)c1,active
19,O=S(=O)(NCC[C@H]1CC[C@H](NS(=O)(=O)c2ccccc2Cl)[C@@H](CO)O1)c1ccc(F)cc1,active
20,C[C@H]1CN([C@@H](C)CO)C(=O)c2cc(NS(C)(=O)=O)ccc2O[C@H]1CN(C)S(=O)(=O)c1ccc(Cl)cc1,inactive
21,Cc1noc(C)c1NC(=O)N(C)C[C@@H]1OCCCC[C@@H](C)Oc2ccc(NC(=O)c3ccccc3)cc2C(=O)N([C@H](C)CO)C[C@H]1C,inactive
22,C[C@@H]1CN([C@@H](C)CO)C(=O)c2cc(NC(=O)CCN3CCOCC3)ccc2O[C@@H]1CN(C)Cc1ccc2c(c1)OCO2,inactive
23,Cl.NCCc1ccc(O)c(O)c1,active
24,CO[C@H]1CCN(C(=O)CN(C)C)[C@@H]2CCO[C@@H]12,inactive

row,SMILES,cytotoxicity call
1,C[C@@H]1CN([C@H](C)CO)C(=O)c2cc(NS(=O)(=O)c3ccc(Cl)cc3)ccc2O[C@@H](C)CCCCO[C@@H]1CN(C)S(=O)(=O)c1cccs1,inactive
2,C[C@@H]1CN([C@@H](C)CO)C(=O)c2cc(NC(=O)Cc3ccccc3)ccc2O[C@H]1CN(C)S(=O)(=O)c1ccccc1,inactive
3,COc1ccc2c3c(n(c2c1)C)[C@H](CO)N(C[C@]13CCN(CC1)C(=O)c1ccccc1F)C(=O)Nc1ccccc1F,inactive
4,C[C@H](CO)N1C[C@H](C)[C@H](CN(C)Cc2ccc(Cl)c(Cl)c2)Oc2c(NC(=O)Nc3ccc(C(F)(F)F)cc3)cccc2C1=O,inactive
5,C[C@@H]1CN([C@@H](C)CO)C(=O)c2cc(NC(=O)Nc3ccc(C(F)(F)F)cc3)ccc2O[C@@H](C)CCCCO[C@@H]1CN(C)Cc1ccc2c(c1)OCO2,inactive
6,CC(C)NC(=O)N(C)C[C@H]1OCCCC[C@@H](C)Oc2ccc(NC(=O)Nc3ccc(C(F)(F)F)cc3)cc2C(=O)N([C@H](C)CO)C[C@@H]1C,inactive
7,O=c1c(O)c(-c2cc(O)c(O)c(O)c2)oc2cc(O)cc(O)c12,inactive
8,COc1cc(C(=O)NCc2ccc(OCCN(C)C)cc2)cc(OC)c1OC.Cl,inactive
9,O=C(C[C@H]1CC[C@H]2[C@@H](COC[C@@H](O)CN2C(=O)c2ccc3c(c2)OCO3)O1)NC1Cc2ccccc2C1,inactive
10,C[C@H](CO)N1C[C@H](C)[C@H](CN(C)C(=O)c2ccc(N3CCN(C)CC3)cc2)OCc2cnnn2CCCC1=O,inactive
11,C[C@@H]1CN([C@@H](C)CO)C(=O)c2cc(NC(=O)Cn3cnnn3)ccc2O[C@H]1CN(C)Cc1ccc(Oc2ccccc2)cc1,inactive
12,C[C@H]1CN([C@@H](C)CO)S(=O)(=O)c2ccc(-c3cccc(C(=O)N(C)C)c3)cc2O[C@@H]1CN(C)C(=O)Cc1ccccn1,inactive
13,C[C@H](CO)N1C[C@H](C)[C@H](CN(C)C(=O)Nc2ccc(F)cc2)OCCCC[C@H](C)Oc2ccc(NC(=O)C3CCC3)cc2C1=O,inactive
14,C[C@H]1CCCCO[C@H](CN(C)Cc2ccc(Cl)c(Cl)c2)[C@@H](C)CN([C@@H](C)CO)C(=O)c2cc(NC(=O)NC3CCCCC3)ccc2O1,inactive
15,C[C@@H]1CN([C@@H](C)CO)C(=O)Cc2cc(NC(=O)Nc3ccc(C(F)(F)F)cc3)ccc2O[C@H]1CN(C)Cc1ccc2c(c1)OCO2,active
16,C[C@@H]1CCCCO[C@H](CN(C)Cc2ccccc2)[C@H](C)CN([C@@H](C)CO)C(=O)c2cc(NC(=O)CCC(F)(F)F)ccc2O1,inactive
17,O=C1N(Cc2ccccc2)Cc2ccccc2[C@H]2OC(c3ccc(OCCCO)cc3)=N[C@@]12Cc1ccccc1,inactive
18,COc1cc(O)c2c(=O)c(OC)c(-c3ccc(OC)c(OC)c3)oc2c1,inactive
19,C[C@H](CO)N1C[C@H](C)[C@H](CN(C)C(=O)Nc2cccc3ccccc23)Oc2ccc(NC(=O)Cn3cnnn3)cc2C1=O,inactive
20,COc1ccc(S(=O)(=O)Nc2ccc3c(c2)C(=O)N([C@H](C)CO)C[C@@H](C)[C@H](CN(C)C(=O)C2CCCCC2)OCCCC[C@H](C)O3)cc1,inactive
21,C[C@@H]1CN([C@H](C)CO)C(=O)c2cc(NC(=O)Cc3ccccc3)ccc2O[C@@H](C)CCCCO[C@H]1CN(C)C(=O)Nc1ccccc1,active
22,C[C@H](CO)N1C[C@H](C)[C@@H](CN(C)Cc2ccccc2)Oc2ccc(NC(=O)CCCN(C)C)cc2CC1=O,inactive
23,C=CCN1C(=O)[C@@]2(O[C@@H](CCO)[C@H]([Si](C)(C)F)[C@H]2C)c2cc(N3C(=O)c4cccc5cccc3c45)ccc21,inactive
